Results: article doi:10.1101/2024.03.05.583629

target: pT7_6His-AlfaTag-HOXD13 (human, UniProt P35453 263-343); experiment: PADIT-seq; details: dsDNA, one strand shown
Sequence (P35453 263-343): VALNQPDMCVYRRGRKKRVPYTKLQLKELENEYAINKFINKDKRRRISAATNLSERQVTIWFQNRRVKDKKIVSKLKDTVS

Sequence	binding signal
CTCGAGGATATCAAGATCTGGCCTCGGCCATTTAAAAGGAACCTCTAGCTAGCCGACTCACTATAGGGATAATCGCCCTGAGCAAAGACC	2.3 ± 0.0841 log2FC
CTCGAGGATATCAAGATCTGGCCTCGGCCCCTTAAAAGGAACCTCTAGCTAGCCGACTCACTATAGGGATAATCGCCCTGAGCAAAGACC	2.7 ± 0.0989 log2FC
CTCGAGGATATCAAGATCTGGCCTCGGCATTTTACAAGGAACCTCTAGCTAGCCGACTCACTATAGGGATAATCGCCCTGAGCAAAGACC	3.41 ± 0.0871 log2FC
CTCGAGGATATCAAGATCTGGCCTCGGCTTCTTAAAAGGAACCTCTAGCTAGCCGACTCACTATAGGGATAATCGCCCTGAGCAAAGACC	0.549 ± 0.0953 log2FC
CTCGAGGATATCAAGATCTGGCCTCGGCTTTTTACGCGGAACCTCTAGCTAGCCGACTCACTATAGGGATAATCGCCCTGAGCAAAGACC	2.08 ± 0.0867 log2FC
CTCGAGGATATCAAGATCTGGCCTCGGCACTCTAAAAGGAACCTCTAGCTAGCCGACTCACTATAGGGATAATCGCCCTGAGCAAAGACC	0.139 ± 0.11 log2FC
CTCGAGGATATCAAGATCTGGCCTCGGCAGCTTAAAAGGAACCTCTAGCTAGCCGACTCACTATAGGGATAATCGCCCTGAGCAAAGACC	0.129 ± 0.0835 log2FC
CTCGAGGATATCAAGATCTGGCCTCGGCATTTTAAGCGGAACCTCTAGCTAGCCGACTCACTATAGGGATAATCGCCCTGAGCAAAGACC	0.548 ± 0.1 log2FC
CTCGAGGATATCAAGATCTGGCCTCGGCCTTTTAACGGGAACCTCTAGCTAGCCGACTCACTATAGGGATAATCGCCCTGAGCAAAGACC	1.98 ± 0.0882 log2FC
CTCGAGGATATCAAGATCTGGCCTCGGCCGCTTACGCGGAACCTCTAGCTAGCCGACTCACTATAGGGATAATCGCCCTGAGCAAAGACC	-0.713 ± 0.125 log2FC
CTCGAGGATATCAAGATCTGGCCTCGGCGTTTTACGTGGAACCTCTAGCTAGCCGACTCACTATAGGGATAATCGCCCTGAGCAAAGACC	2.36 ± 0.0852 log2FC
CTCGAGGATATCAAGATCTGGCCTCGGCCGCCCATATGGAACCTCTAGCTAGCCGACTCACTATAGGGATAATCGCCCTGAGCAAAGACC	-0.841 ± 0.12 log2FC
CTCGAGGATATCAAGATCTGGCCTCGGCTTTTTAACCGGAACCTCTAGCTAGCCGACTCACTATAGGGATAATCGCCCTGAGCAAAGACC	0.739 ± 0.095 log2FC
